From PubChem BioAssay (EPA / NIEHS)
Activity calls are given as the source filed them. Rule for the calls: active = hit-call score of the fitted dose curve at least 0.9, where 1 is the maximum; inactive = score below 0.9.

Tests used:
[1] = ATG_CRE_CIS: Attagene CIS-FACTORIAL HepG2 Assay for human cAMP Responsive Element (CRE) binding protein 3 (AID 2282926); details: HepG2 CRE cis-reporter, Attagene multiplexed mRNA; actives raise or lower the signal
Method in brief: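 Assay format: transient reporter transfection of HepG2, 24 h treatment, total RNA isolation with DNase I step. Reporter abundance read by fluorescence after PCR and capillary separation; DMSO-normalised gain or loss fitting.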

[2] = biological target: CCAAT/enhancer-binding protein beta (Homo sapiens) (UniProt P17676); assay: ATG_C_EBP_CIS: Attagene CIS-FACTORIAL HepG2 Assay for human CCAAT/Enhancer Binding Protein (C/EBP) beta (AID 2282927); details: HepG2 Attagene cis-factorial transcription factor reporter; actives raise or lower the signal
Method in brief: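 Endogenous C/EBPb-driven reporter transcripts measured in transfected human HepG2 cells at 24 h via RT-PCR and capillary electrophoresis of labelled fragments. Activity fitted in both directions relative to DMSO baseline.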

[3] = ATG_CMV_CIS: Attagene CIS-FACTORIAL HepG2 Assay for human CMV (Internal Marker) (AID 2282928); details: HepG2 CMV promoter reporter, transcription factor profiling; actives raise or lower the signal;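 note: endpoint acts as a background internal control marker rather than a target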
Method in brief: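 24 h chemical treatment, HepG2 with transient multi-reporter transfection; RNA → oligo(dT) RT → PCR → 6-FAM extension → HpaI digest → CE fluorescence. Bidirectional fit, DMSO negative control.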

[4] = ATG_DR4_LXR_CIS: Attagene CIS-FACTORIAL HepG2 Assay for human Liver X Receptor (LXR), DR4 submotif (AID 2282929); details: HepG2 Attagene DR4 cis-reporter, mRNA transcription; actives raise or lower the signal
Method in brief: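 DR4 cis-reporter in HepG2, 24 h exposure. Detection: RT-PCR, 6-FAM labelling, CE fragment analysis. Endpoint fitted bidirectionally, DMSO = baseline.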

[5] = ATG_AP_2_CIS: Attagene CIS-FACTORIAL HepG2 Assay for human Activator Protein 2 (AP-2) (AID 2282932); details: HepG2 AP-2 cis-reporter, Attagene transcription factor profiling; actives raise or lower the signal
Method in brief: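 Endogenous transcription factor activity is reported through transfected multiplex reporter constructs in HepG2, after 24 h of compound exposure. Transcripts were quantified by RT-PCR and capillary electrophoresis of fluorescent fragments. Bidirectional fit against DMSO.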

[6] = ATG_E_Box_CIS: Attagene CIS-FACTORIAL HepG2 Assay for human Enhancer Box (E-box) (AID 2282936); details: HepG2 E-box cis-reporter transcription, actives raise or lower the signal
Method in brief: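 E-box-driven reporter transcripts measured in transiently transfected HepG2 after 24 h exposure: RNA reverse-transcribed, PCR-amplified, fluorescently labelled, digested and resolved by capillary electrophoresis. Gain or loss relative to DMSO.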

[7] = ATG_EGR_CIS: Attagene CIS-FACTORIAL HepG2 Assay for human Early Growth Response 1 (EGR1) (AID 2282938); details: HepG2 Attagene CIS-FACTORIAL EGR reporter mRNA; actives raise or lower the signal
Method in brief: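 Endpoint derived by bidirectional fitting versus DMSO vehicle. Method: cis-promoter reporter units transfected into HepG2, 24 h dosing, RNA isolation, RT-PCR with 6-FAM primer extension and HpaI digestion, then capillary electrophoresis fluorescence detection.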

[8] = ATG_M_19_CIS: Attagene CIS-FACTORIAL HepG2 Assay for M19 Transcription Factor (Internal Marker) (AID 2282939); details: HepG2 Attagene CIS-FACTORIAL M19 internal marker reporter; actives raise or lower the signal
Method in brief: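 Chemical-treated HepG2 (24 h) with MRTU constructs; reporter transcripts detected by fluorescent RT-PCR fragment analysis on capillary electrophoresis. Internal background marker, DMSO as baseline.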

[9] = ATG_Ets_CIS: Attagene CIS-FACTORIAL HepG2 Assay for human Erythroblast Transformation Specific (ETS) (AID 2282941); details: HepG2 ETS cis-reporter transcription, actives raise or lower the signal
Method in brief: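 Cis-regulated reporter mRNA induction in HepG2 (transient transfection), 24 h exposure, RT-PCR plus capillary electrophoresis detection; DMSO serves as negative control and baseline.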

[10] = biological target: Hepatocyte nuclear factor 3-beta (Homo sapiens) (UniProt Q9Y261); assay: ATG_FoxA2_CIS: Attagene CIS-FACTORIAL HepG2 Assay for human Forkhead box A2 (FOXA2) (AID 2282942); details: HepG2 cis-reporter transcription factor activity, 24 h; actives raise or lower the signal
Method in brief: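 Measured: reporter mRNA induction or loss in HepG2 transiently carrying multiple cis-regulated reporter units, 24 h after dosing. Quantified by RT-PCR plus capillary electrophoresis, normalised to DMSO.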

[11] = ATG_FoxO_CIS: Attagene CIS-FACTORIAL HepG2 Assay for human Forkhead box O (FoxO) (AID 2282943); details: HepG2 Attagene cis-reporter, FoxO element, mRNA; actives raise or lower the signal
Method in brief: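 Endogenous transcription factor activity read from multiplexed cis-promoter reporter transcripts in transiently transfected HepG2, 24 h after dosing. Reporter RNA measured via RT-PCR plus capillary electrophoresis of FAM-labeled products; gain or loss relative to DMSO.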

[12] = ATG_GATA_CIS: Attagene CIS-FACTORIAL HepG2 Assay for human GATA Binding Protein (AID 2282944); details: HepG2 GATA cis-element reporter, Attagene multiplex mRNA; actives raise or lower the signal
Method in brief: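 Transfected cis-reporter HepG2 cells were treated with chemicals for 24 hours. Total RNA was then converted to cDNA, amplified with reporter-specific primers and analysed by fluorescent capillary electrophoresis, using DMSO-treated wells as baseline.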

[13] = ATG_M_32_CIS: Attagene CIS-FACTORIAL HepG2 Assay for M32 Transcription Factor (Internal Marker) (AID 2282949); details: HepG2 Attagene cis-factorial M32 reporter, mRNA; actives raise or lower the signal;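 note: background control marker of the multiplexed CIS panel rather than a real target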
Method in brief: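 HepG2 transfectants (cis-regulated reporter transcription units) dosed 24 h. Reporter mRNA by RT-PCR plus CE, analysed as gain or loss relative to DMSO.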

[14] = ATG_M_06_CIS: Attagene CIS-FACTORIAL HepG2 Assay for M06 Transcription Factor (Internal Marker) (AID 2282950); details: HepG2 Attagene CIS-FACTORIAL M06 internal marker reporter; actives raise or lower the signal
Method in brief: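 Cells (HepG2, transiently carrying cis-driven reporter units) receive chemical for 24 h before RNA isolation. Reporter cDNA is PCR-amplified, FAM-labelled by primer extension, HpaI-digested and sized on a capillary analyser.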

[15] = ATG_PXRE_CIS: Attagene CIS-FACTORIAL HepG2 Assay for human Pregnane X Receptor Element (PXRE) (AID 2282957); details: HepG2 Attagene CIS-FACTORIAL PXRE reporter, mRNA; actives raise or lower the signal
Method in brief: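 Using HepG2 transfected with multiple reporter transcription units, endogenous factor-driven transcription was scored as reporter mRNA after 24 h exposure.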

[16] = ATG_Sox_CIS: Attagene CIS-FACTORIAL HepG2 Assay for human SRY-box transcription factor (SOX) (AID 2282960); details: HepG2 Attagene cis-factorial SOX reporter, mRNA; actives raise or lower the signal
Method in brief: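 Gain- or loss-of-signal endpoint, fitted bidirectionally with DMSO as negative control. Based on reporter mRNA from transfected HepG2 cells harvested 24 h post-treatment and quantified via RT-PCR and capillary electrophoresis.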

[17] = biological target: Transcription factor Sp1 (Homo sapiens) (UniProt P08047); assay: ATG_Sp1_CIS: Attagene CIS-FACTORIAL HepG2 Assay for human Specificity Protein 1 (Sp1) (AID 2282961); details: HepG2 Sp1 cis-reporter transcription, actives raise or lower the signal
Method in brief: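 Endpoint reflects endogenous Sp1 transcriptional activity, not an exogenous fusion protein: HepG2 cells with transfected cis-regulated reporters, 24 h dosing, RT-PCR/capillary electrophoresis mRNA read-out, DMSO-normalised bidirectional fit.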

[18] = ATG_SREBP_CIS: Attagene CIS-FACTORIAL HepG2 Assay for human Sterol Regulatory Element Binding (SREBP) (AID 2282962); details: HepG2 Attagene cis-factorial SREBP reporter, mRNA; actives raise or lower the signal
Method in brief: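 Endogenous factor activity is measured in HepG2 through multiplexed reporter units under cis-element control. Following a 24 h incubation, reporter transcripts are reverse-transcribed, PCR-amplified and sized by capillary electrophoresis; activity is fitted in both directions relative to DMSO.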

[19] = biological target: Signal transducer and activator of transcription 3 (Homo sapiens) (UniProt P40763); assay: ATG_STAT3_CIS: Attagene CIS-FACTORIAL HepG2 Assay for human Signal Transducer and Activator of Transcription 3 (STAT3) (AID 2282963); details: HepG2, Attagene cis-factorial STAT3 reporter transcription; actives raise or lower the signal
Method in brief: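 Readout is reporter transcript quantified by RT-PCR and capillary electrophoresis, with 6-FAM primer extension and HpaI digestion. Total RNA is taken 24 h after dosing transiently transfected HepG2 carrying cis-regulated reporter units. Bidirectional fit against DMSO.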

[20] = ATG_TA_CIS: Attagene CIS-FACTORIAL HepG2 Assay for human TA Basal Promoter (AID 2282964); details: HepG2 Attagene CIS-factorial TA basal promoter reporter; actives raise or lower the signal
Method in brief: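 Background internal-marker endpoint from a 52-component HepG2 cis-reporter panel. Cells treated 24 h; reporter transcripts quantified via RT-PCR and CE fluorescence against DMSO baseline.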

Chain of Hepatocyte nuclear factor 3-beta (Homo sapiens) (Q9Y261 whole entry, looked up): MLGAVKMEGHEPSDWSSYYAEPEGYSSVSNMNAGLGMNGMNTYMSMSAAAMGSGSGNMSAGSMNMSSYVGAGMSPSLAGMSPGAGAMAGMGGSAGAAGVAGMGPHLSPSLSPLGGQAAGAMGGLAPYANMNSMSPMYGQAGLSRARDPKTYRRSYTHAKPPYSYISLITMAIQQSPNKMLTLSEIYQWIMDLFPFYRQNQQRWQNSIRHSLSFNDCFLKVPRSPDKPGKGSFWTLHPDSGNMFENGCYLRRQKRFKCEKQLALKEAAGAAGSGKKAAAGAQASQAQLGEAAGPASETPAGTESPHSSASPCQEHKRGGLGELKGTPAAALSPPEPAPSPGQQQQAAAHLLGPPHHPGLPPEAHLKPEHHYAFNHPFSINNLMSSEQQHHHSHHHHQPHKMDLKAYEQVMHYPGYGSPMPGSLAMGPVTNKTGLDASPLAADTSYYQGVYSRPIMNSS
Chain of Signal transducer and activator of transcription 3 (Homo sapiens) (P40763 whole entry, looked up): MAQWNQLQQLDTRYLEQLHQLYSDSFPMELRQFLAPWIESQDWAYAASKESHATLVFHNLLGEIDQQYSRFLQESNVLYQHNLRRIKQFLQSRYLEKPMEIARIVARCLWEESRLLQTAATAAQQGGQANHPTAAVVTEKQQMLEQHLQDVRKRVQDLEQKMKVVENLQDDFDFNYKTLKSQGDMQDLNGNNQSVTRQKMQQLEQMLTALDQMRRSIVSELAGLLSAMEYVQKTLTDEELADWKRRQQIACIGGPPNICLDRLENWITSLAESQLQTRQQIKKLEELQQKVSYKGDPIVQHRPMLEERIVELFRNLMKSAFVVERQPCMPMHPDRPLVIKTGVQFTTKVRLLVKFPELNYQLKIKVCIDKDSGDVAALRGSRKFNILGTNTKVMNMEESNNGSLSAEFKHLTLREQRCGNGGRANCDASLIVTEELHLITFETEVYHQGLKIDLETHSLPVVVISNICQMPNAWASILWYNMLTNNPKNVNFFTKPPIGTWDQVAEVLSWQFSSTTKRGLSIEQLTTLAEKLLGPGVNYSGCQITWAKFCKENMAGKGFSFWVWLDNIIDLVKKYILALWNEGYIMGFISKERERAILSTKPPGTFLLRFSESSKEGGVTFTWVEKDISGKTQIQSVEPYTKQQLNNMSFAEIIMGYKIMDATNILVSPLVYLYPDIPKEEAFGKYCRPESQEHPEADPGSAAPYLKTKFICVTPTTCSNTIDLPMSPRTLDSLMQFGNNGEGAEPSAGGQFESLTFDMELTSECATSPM
Chain of CCAAT/enhancer-binding protein beta (Homo sapiens) (P17676 whole entry, looked up, the tested form may be a part): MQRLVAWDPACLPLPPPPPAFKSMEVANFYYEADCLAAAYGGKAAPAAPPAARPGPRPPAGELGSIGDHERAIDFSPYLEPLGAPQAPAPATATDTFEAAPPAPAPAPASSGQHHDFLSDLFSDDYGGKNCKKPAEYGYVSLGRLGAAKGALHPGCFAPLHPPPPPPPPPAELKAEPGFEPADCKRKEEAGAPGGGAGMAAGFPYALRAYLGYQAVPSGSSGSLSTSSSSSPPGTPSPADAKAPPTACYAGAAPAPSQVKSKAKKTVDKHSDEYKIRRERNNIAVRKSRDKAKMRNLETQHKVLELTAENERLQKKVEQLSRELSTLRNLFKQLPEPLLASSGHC
Chain of Transcription factor Sp1 (Homo sapiens) (P08047 whole entry, looked up, the tested form may be a part): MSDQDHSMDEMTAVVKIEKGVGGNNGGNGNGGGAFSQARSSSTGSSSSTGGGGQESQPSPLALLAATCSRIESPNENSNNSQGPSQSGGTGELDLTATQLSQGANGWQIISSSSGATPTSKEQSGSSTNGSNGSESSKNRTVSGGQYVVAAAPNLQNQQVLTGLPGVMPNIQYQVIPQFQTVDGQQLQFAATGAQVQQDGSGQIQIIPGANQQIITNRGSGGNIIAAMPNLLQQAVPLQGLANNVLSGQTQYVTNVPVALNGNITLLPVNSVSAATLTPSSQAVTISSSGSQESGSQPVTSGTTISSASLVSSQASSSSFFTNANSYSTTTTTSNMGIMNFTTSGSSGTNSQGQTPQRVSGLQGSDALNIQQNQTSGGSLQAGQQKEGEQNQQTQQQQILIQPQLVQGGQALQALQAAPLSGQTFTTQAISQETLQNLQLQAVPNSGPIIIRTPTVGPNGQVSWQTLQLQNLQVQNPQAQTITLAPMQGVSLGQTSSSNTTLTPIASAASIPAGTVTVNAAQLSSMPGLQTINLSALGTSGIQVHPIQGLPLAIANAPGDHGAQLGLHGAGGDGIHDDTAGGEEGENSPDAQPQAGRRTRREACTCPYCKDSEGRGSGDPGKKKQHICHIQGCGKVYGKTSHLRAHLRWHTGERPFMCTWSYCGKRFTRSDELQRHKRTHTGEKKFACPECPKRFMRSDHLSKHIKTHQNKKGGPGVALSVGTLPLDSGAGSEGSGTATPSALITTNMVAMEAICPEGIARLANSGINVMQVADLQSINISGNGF

For O=S(=O)(O)O, the outcome [1] was “inactive”, the outcome [2] was “inactive” and the outcome [3] was “inactive”. For the same compound, the outcome [4] was “inactive”, the outcome [5] was “inactive” and the outcome [6] was “inactive”. For the same compound, the outcome [7] was “inactive”, the outcome [8] was “inactive” and the outcome [9] was “inactive”. For the same compound, the outcome [10] was “inactive”, the outcome [11] was “inactive” and the outcome [12] was “inactive”. The outcome [13] was “inactive”, the outcome [14] was “inactive” and the outcome [15] was “inactive”. For the same compound, the outcome [16] was “inactive”, the outcome [17] was “inactive” and the outcome [18] was “inactive”. The outcome [19] was “inactive” and the outcome [20] was “inactive”.

In the case of CCC(=O)c1ccc(Cl)cc1, the outcome [1] is reported as “inactive”, the outcome [2] is reported as “inactive” and the outcome [3] is reported as “inactive”. For the same compound, the outcome [4] was “inactive”, the outcome [5] was “inactive” and the outcome [6] was “inactive”. The outcome [7] was “inactive”, the outcome [8] was “inactive” and the outcome [9] was “inactive”. For the same compound, the outcome [10] was “inactive”, the outcome [11] was “inactive” and the outcome [12] was “inactive”. The outcome [13] was “inactive”, the outcome [14] was “inactive” and the outcome [15] was “inactive”. The outcome [16] was “inactive”, the outcome [17] was “inactive” and the outcome [18] was “inactive”. The outcome [19] was “inactive” and the outcome [20] was “inactive”.

For CN(C)C(=O)C(c1ccccc1)c1ccccc1, the outcome [1] was “inactive”, the outcome [2] was “inactive” and the outcome [3] was “inactive”. The outcome [4] was “inactive”, the outcome [5] was “inactive” and the outcome [6] was “inactive”. For the same compound, the outcome [7] was “inactive”, the outcome [8] was “inactive” and the outcome [9] was “inactive”. The outcome [10] was “inactive”, the outcome [11] was “inactive” and the outcome [12] was “inactive”. The outcome [13] was “inactive”, the outcome [14] was “inactive” and the AC50 [15] was 9.67 µM (active). For the same compound, the outcome [16] was “inactive”, the outcome [17] was “inactive” and the outcome [18] was “inactive”. The outcome [19] was “inactive” and the outcome [20] was “inactive”.

In the case of CC(C)C#N, the outcome [1] is reported as “inactive”, the outcome [2] is reported as “inactive” and the outcome [3] is reported as “inactive”. The outcome [4] was “inactive”, the outcome [5] was “inactive” and the outcome [6] was “inactive”. For the same compound, the outcome [7] was “inactive”, the outcome [8] was “inactive” and the outcome [9] was “inactive”. The outcome [10] was “inactive”, the outcome [11] was “inactive” and the outcome [12] was “inactive”. The outcome [13] was “inactive”, the outcome [14] was “inactive” and the AC50 [15] was 27.6 µM (active). For the same compound, the outcome [16] was “inactive”, the outcome [17] was “inactive” and the outcome [18] was “inactive”. For the same compound, the outcome [19] was “inactive” and the outcome [20] was “inactive”.

For Nc1ccc(Cl)c(Cl)c1, the outcome [1] was “inactive”, the outcome [2] was “inactive” and the outcome [3] was “inactive”. For the same compound, the AC50 [4] was 134 µM (active), the outcome [5] was “inactive” and the outcome [6] was “inactive”. For the same compound, the outcome [7] was “inactive”, the outcome [8] was “inactive” and the outcome [9] was “inactive”. The outcome [10] was “inactive”, the outcome [11] was “inactive” and the outcome [12] was “inactive”. The outcome [13] was “inactive”, the outcome [14] was “inactive” and the outcome [15] was “inactive”. The outcome [16] was “inactive”, the outcome [17] was “inactive” and the outcome [18] was “inactive”. The outcome [19] was “inactive” and the outcome [20] was “inactive”.

With C#CC1(O)CCCCC1 the outcome [1] was “inactive”, the outcome [2] was “inactive” and the outcome [3] was “inactive”. The outcome [4] was “inactive”, the outcome [5] was “inactive” and the outcome [6] was “inactive”. For the same compound, the outcome [7] was “inactive”, the outcome [8] was “inactive” and the outcome [9] was “inactive”. The outcome [10] was “inactive”, the outcome [11] was “inactive” and the outcome [12] was “inactive”. The outcome [13] was “inactive”, the outcome [14] was “inactive” and the outcome [15] was “inactive”. For the same compound, the outcome [16] was “inactive”, the outcome [17] was “inactive” and the outcome [18] was “inactive”. The outcome [19] was “inactive” and the outcome [20] was “inactive”.

In the case of N#CCNCC#N, the outcome [1] is reported as “inactive”, the outcome [2] is reported as “inactive” and the outcome [3] is reported as “inactive”. For the same compound, the outcome [4] was “inactive”, the outcome [5] was “inactive” and the outcome [6] was “inactive”. For the same compound, the outcome [7] was “inactive”, the outcome [8] was “inactive” and the outcome [9] was “inactive”. The outcome [10] was “inactive”, the outcome [11] was “inactive” and the outcome [12] was “inactive”. For the same compound, the outcome [13] was “inactive”, the outcome [14] was “inactive” and the outcome [15] was “inactive”. The outcome [16] was “inactive”, the outcome [17] was “inactive” and the outcome [18] was “inactive”. The outcome [19] was “inactive” and the outcome [20] was “inactive”.
